Sampled rows, rich in hits. Any-hit rate of the full collection: about 11%.
HP1b chromo inh – inhibitors of HP1-beta chromodomain binding to methylated histone tails; AID 540317; P83916; 390,000 compounds, 0.56% hits; AlphaScreen HP1-beta / biotin-H3K9me3 peptide binding; Potency, µM (doses to about 114 µM), for inactives: at the top dose activity change, negative = inhibition, usual class: inhibitors; also: nearly all actives have a fitted effect of over 70% in size
Target sequence (P83916 whole entry, looked up): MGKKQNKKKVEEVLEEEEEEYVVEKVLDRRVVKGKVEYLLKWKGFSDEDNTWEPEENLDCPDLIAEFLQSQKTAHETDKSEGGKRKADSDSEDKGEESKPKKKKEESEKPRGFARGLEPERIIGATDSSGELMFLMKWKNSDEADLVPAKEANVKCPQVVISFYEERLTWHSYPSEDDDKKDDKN
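HP1-beta protein (50 nM final) preincubated 30 min at room temperature with biotinylated H3(1-18)K9me3 peptide (50 nM) in PBS pH 7.4, 0.01% Tween-20, then compound added for 30 min. AlphaScreen streptavidin donor/nickel chelate acceptor beads (10 ug/mL final), 30 min dark, luminescence read.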
JMJD2A Tudor – JMJD2A Tudor domain (human) inhibition; O75164; AlphaScreen JMJD2A-Tudor / H3K4me3 peptide binding; Potency, µM (top dose mostly 114 µM), for the others: at the top dose activity change, negative = inhibition, hits mostly inhibitors; 390,000 compounds, 4.4% hits; also: % is scaled to controls: 0 for no effect and ±100 for the full control effect; nearly all actives have a fitted effect of over 50% in size
G9a inh – inhibitors of human histone lysine methyltransferase G9a. G9a H3K9 monomethylation, AlphaScreen, 2 h. Potency, µM (highest dose often 102 µM), for inactives: at the highest dose activity, negative = inhibition, most hits filed as inhibitors. 350,000 compounds, 8.8% hits; also: % is scaled to controls: 0 for no effect and ±100 for the full control effect; nearly all actives have a fitted effect of over 75% in size
Target sequence (Q96KQ7 913-1193 limits assumed): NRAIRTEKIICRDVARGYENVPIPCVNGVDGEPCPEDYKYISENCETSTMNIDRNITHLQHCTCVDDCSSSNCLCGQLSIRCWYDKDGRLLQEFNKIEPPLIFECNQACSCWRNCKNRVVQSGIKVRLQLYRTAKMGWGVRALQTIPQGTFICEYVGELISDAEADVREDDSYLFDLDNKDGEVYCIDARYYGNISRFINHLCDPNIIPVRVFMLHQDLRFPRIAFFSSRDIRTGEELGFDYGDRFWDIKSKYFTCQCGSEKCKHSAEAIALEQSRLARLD
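Quantitative HTS format: methyltransferase activity on a biotin-tagged H3K9 peptide is measured by AlphaScreen, using a rabbit anti-monomethyl-H3K9 antibody with streptavidin donor and anti-IgG acceptor beads. Final levels are 20 nM enzyme, 500 nM peptide, 20 uM SAM; 2 h RT.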
BAZ2B inh – BAZ2B (human) inhibition. Q9UIF8. AlphaScreen BAZ2B-H3K14Ac peptide displacement. Potency, µM (highest dose often 114 µM), for inactives: at the highest dose activity change, negative = inhibition, usual class: inhibitors. 360,000 compounds, 4.4% hits. AID 504333; also: % is scaled to controls: 0 for no effect and ±100 for the full control effect; nearly all actives have a fitted effect of over 60% in size
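BAZ2B (50 nM) with biotin-H3(5-23)K14Ac peptide (50 nM) in PBS pH 7.4, 0.01% Tween-20, preformed 30 min, then compound 30 min at room temperature; top concentration 110uM. AlphaScreen streptavidin donor/nickel chelate acceptor beads (10 ug/mL final), 20 min dark, signal read.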
L3MBTL1 inh – L3MBTL1 (human) inhibition | Q9Y468 | AlphaScreen L3MBTL1–H3K9me1 peptide binding | Potency, µM (top dose mostly 57.1 µM), for the others: at the top dose activity, negative = inhibition, actives largely listed as inhibitors | 230,000 compounds, 0.66% hits; also: % is scaled to controls: 0 for no effect and ±100 for the full control effect; nearly all actives have a fitted effect of over 60% in size
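First, the protein-peptide complex forms for 30 min at room temperature (L3MBTL1 50 nM, biotinylated H3K9me1 peptide 75 nM). Next, compounds are pin-transferred and incubated 30 min. Finally, AlphaScreen beads are added and read after 30 min.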
* hit, by the source's call; ! = not confirmed by another sample; [ ] = another dose, or the depositor's remark. Calls follow the shape of the dose curve; as a rule, active = well fitted inhibition curve with a large enough effect; inconclusive = small, poorly fitted or top-dose-only effect; inactive = no such curve, though single readings can be large or run the other way. Potency is read from the fitted curve at half-maximal effect.

O=C(COC(=O)CNS(=O)(=O)/C=C/c1ccccc1)Nc1cccc2ccccc12 was read as HP1b chromo inh 26%, JMJD2A Tudor 1%, G9a inh 50µM*, BAZ2B inh -22% and L3MBTL1 inh -4%.
`CC(C)C[C@@H](CNCC(=O)[C@H](CC(=O)O)NC(=O)c1[nH]cnc1C(=O)N[C@H](CN)CC(C)C)NC(=O)c1nc[nH]c1C(=O)N[C@@H](C)C(=O)O` gave HP1b chromo inh 65% and JMJD2A Tudor inconclusive.
For O=C(NNC(=O)c1ccccc1-n1cccc1)c1cncc(Br)c1 the results were HP1b chromo inh 16%, JMJD2A Tudor -17% and L3MBTL1 inh 0%.
For CCc1ccc(NC(=O)CC2C(=O)N(c3cccc(OC)c3)C(=O)N2Cc2ccc(F)cc2)cc1 (stereo unspecified) the results were HP1b chromo inh 26%, JMJD2A Tudor -3%, G9a inh -4%[59 µM] and BAZ2B inh -8%.
Screening OCC1CCCCN1CCNCc1cn[nH]c1-c1cccc2ccccc12 (stereo unspecified) returned HP1b chromo inh 30%, JMJD2A Tudor -23%, G9a inh -50%, BAZ2B inh -14% and L3MBTL1 inh -11%.
For COc1cc2[nH]c(Cl)c([N+](=O)[O-])c2cc1OC the results were HP1b chromo inh -18%, JMJD2A Tudor inconclusive, G9a inh inconclusive and BAZ2B inh 56µM*.
`CC[n+]1c(/C=C/N(C)c2ccccc2)n(-c2ccccc2)c2ccc(-c3nc4ccccc4s3)cc21` gave HP1b chromo inh -13%, JMJD2A Tudor 35µM*, G9a inh 25µM*, BAZ2B inh -18% and L3MBTL1 inh -2%.
COc1ccc(C(OCC(O)CN2CCC(O)CC2)c2ccc(OC)cc2)cc1 (stereo unspecified) was read as HP1b chromo inh -2%, JMJD2A Tudor -18%, G9a inh -13% and BAZ2B inh -14%.
Screening O=[N+]([O-])c1cnc(N2CCCCC2)c([N+](=O)[O-])c1 returned HP1b chromo inh inconclusive, JMJD2A Tudor -19%[57.1 µM], G9a inh 10µM*, BAZ2B inh inconclusive and L3MBTL1 inh -3%.
For Cc1ccc(C)c(Oc2cc(NN3CCCCC3)c([N+](=O)[O-])cc2[N+](=O)[O-])c1 the results were HP1b chromo inh -12%, JMJD2A Tudor inconclusive, G9a inh 7.9µM*, BAZ2B inh inconclusive and L3MBTL1 inh 3%.
Screening Cc1cc(C)n2ncc(C(=O)Nc3ccc(Cl)c(Cl)c3)c2n1 returned HP1b chromo inh inconclusive, JMJD2A Tudor -25%, G9a inh 40µM*, BAZ2B inh -11% and L3MBTL1 inh -3%.
Cc1sc2ncnc(NCC(c3ccco3)N(C)C)c2c1C (stereo unspecified) was read as HP1b chromo inh inconclusive, JMJD2A Tudor 1.6µM*, G9a inh 5%[59 µM], BAZ2B inh 7% and L3MBTL1 inh 36%.
For Cc1cccc(NC(=O)CSc2nccn2Cc2ccc(F)cc2)c1C the results were HP1b chromo inh 12%[57 µM], JMJD2A Tudor -18%, G9a inh -3%[59 µM] and BAZ2B inh -34%.
`COc1ccc(NS(=O)(=O)c2cccc3nonc23)c(OC)c1` gave HP1b chromo inh -13%, JMJD2A Tudor -25%, G9a inh 40µM*, BAZ2B inh inconclusive and L3MBTL1 inh -24%.
`COc1ccc(Nc2c3c(nc4ccccc24)CCC3)cc1` gave HP1b chromo inh 10%, JMJD2A Tudor -20%, G9a inh 6%[2.33 µM] and BAZ2B inh -23%.
`Cc1cccc(C(c2c(C)nn(-c3ccccc3)c2N)c2c(C)nn(-c3ccccc3)c2N)c1` gave HP1b chromo inh -15%, JMJD2A Tudor -35%, G9a inh -19%[59 µM], BAZ2B inh inconclusive and L3MBTL1 inh -15%.
`Cc1ccc2nc(-c3ccc(N4C(=NC(=O)CCC(=O)O)SC5CS(=O)(=O)CC54)cc3)sc2c1` (stereo unspecified) gave HP1b chromo inh inconclusive, JMJD2A Tudor inconclusive, G9a inh 45µM*, BAZ2B inh inconclusive and L3MBTL1 inh 13µM*.
`O=C(NC(=S)NCc1ccc(F)cc1)c1ccccc1` gave HP1b chromo inh 8%, JMJD2A Tudor -10%, G9a inh 50µM*, BAZ2B inh -13% and L3MBTL1 inh -4%.
For COc1ccccc1C(=O)COC(=O)c1cc(=O)[nH]c2ccccc12 the results were HP1b chromo inh 33%, JMJD2A Tudor -7%, G9a inh inconclusive, BAZ2B inh 3% and L3MBTL1 inh 1%.
COc1cc(NC(=O)C2=CC(c3cccs3)=NS(=O)(=O)N2C)cc(OC)c1OC was read as HP1b chromo inh 8%, JMJD2A Tudor inconclusive, G9a inh 45µM*, BAZ2B inh inconclusive and L3MBTL1 inh -22%.
`Cc1ccc(C)c(-n2c(Cc3cc(=O)[nH]c(=O)[nH]3)nnc2SC(C)C)c1` gave HP1b chromo inh 92%, JMJD2A Tudor -14%, G9a inh 50µM*, BAZ2B inh 7% and L3MBTL1 inh 6%.
Cc1nc(NC(=O)C2CC2)sc1C(=O)Nc1ccccc1 was read as HP1b chromo inh 16%, JMJD2A Tudor -7%, BAZ2B inh 5% and L3MBTL1 inh -1%.
Screening COc1ccc(CNC(=O)Cn2c(SCC(=O)Nc3ccc(C)c(C)c3)nc3ccccc32)cc1 returned HP1b chromo inh 2%, JMJD2A Tudor -18%, G9a inh 17%[59 µM] and BAZ2B inh -5%.
`Cc1cc2oc(C(=O)N(Cc3ccc(N(C)C)cc3)CC3CCCO3)c(C)c2cc1C` (stereo unspecified) gave HP1b chromo inh inconclusive, JMJD2A Tudor 13µM*!, G9a inh 14µM* and BAZ2B inh 14µM*.
Screening O=S(=O)(c1ccc(Br)cc1)c1nc(-c2ccco2)oc1NCC1CCCO1 (stereo unspecified) returned HP1b chromo inh 35%, JMJD2A Tudor -8%, G9a inh 35µM*, BAZ2B inh inconclusive and L3MBTL1 inh 4%.
`CCOC(=O)C1(CCOc2ccccc2)CCN(Cc2ccc(O)cc2)CC1` gave HP1b chromo inh 21%, JMJD2A Tudor -23%, BAZ2B inh -6% and L3MBTL1 inh 22%.
For O=C(CSc1nc2ccccc2n1CCc1ccccc1)N1CCOCC1 the results were HP1b chromo inh 39%, JMJD2A Tudor -3%, G9a inh 50µM*, BAZ2B inh 6% and L3MBTL1 inh -12%.
Screening CCOc1ccccc1NC(=O)c1ccc2c(c1)CCN2S(C)(=O)=O returned HP1b chromo inh 34%, JMJD2A Tudor -14%, G9a inh -7%[59 µM] and BAZ2B inh -3%.
Cc1ccc(NS(=O)(=O)c2ccc3[nH]c4c(c3c2)CCCC4)cc1N(C)C was read as HP1b chromo inh inconclusive, JMJD2A Tudor 35µM*, G9a inh inconclusive and BAZ2B inh 32µM*.
`Cc1cccc2c1N(C(=O)CN1C(=O)c3ccccc3C1=O)C(C)(C)c1ssc(=S)c1-2` gave HP1b chromo inh inconclusive, JMJD2A Tudor inconclusive, G9a inh -95%[59 µM], BAZ2B inh inconclusive and L3MBTL1 inh 27%.
CC(C)OCc1cc(CN2CCN(c3cccc(C(F)(F)F)c3)CC2)c(O)c2ncccc12 was read as HP1b chromo inh 45%, JMJD2A Tudor inconclusive, G9a inh 2%[59 µM] and BAZ2B inh 25µM*.

Screens deposited in PubChem BioAssay by National Center for Advancing Translational Sciences (NCATS).
